Consider 65 compounds from PubChem BioAssay AID2501 (Southern Research Specialized Biocontainment Screening …, 2010).

The whole screen tested about 2,200 compounds, of which about 1,200 (55%) were called active. No cut-off is given here; in the data, nearly all actives have IC50 up to about 92 µM. So high a share suggests a set chosen from earlier hits. Some of the results follow.

The assay is described as follows: counter assay for TAg ATPase ADP read-out – biochemical, ADP-Hunter, fluorescence, counter-screen (AID 2501).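 For inhibition: 0% = enzyme with vehicle and 100% = reference inhibitor wells; higher means more inhibition.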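 Note: purified T antigen ATPase.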 Conditions: series mostly up to 100 µM. In general terms: Counterscreens check selectivity or assay interference.
The term IC50 denotes the concentration needed to halve the response being measured. For `Fc1cccc(Cl)c1Cn1nnc(-c2ccc(N3CCOCC3)cc2)n1`, the IC50 result is “inactive”.
The same measure, in the same setting: the same measure for `Clc1ccccc1CSc1nnc(-c2ccco2)c(-c2ccco2)n1`: “inactive”; for `COc1cc(/C=N/N2C(=O)C3C4C=CC(CC4)C3C2=O)ccc1O` (stereo not given): 5.67 µM (active).
Regarding `Cn1sc(=O)c2cc(S(=O)(=O)NC3CC3)ccc21`, the IC50 entry was “inactive”. Regarding `CCOC(=O)C[n+]1c(C)sc2ccc(OC)cc21`, the IC50 entry is “inactive”.
Consider `CCOC(=O)Cn1cc(C#N)c(=O)[nH]c1=O`, for which the IC50 entry was “inactive”.
As to `Cc1cs/c(=N\N=C\c2ccc(O)cc2)n1Cc1ccco1`, the IC50 was 5.01 µM (active).
For `O=c1c2ccccc2sn1-c1cc(S(=O)(=O)N2CCOCC2)ccc1N1CCOCC1`, the IC50 was 12.5 µM (active).
As for `CC(=O)NCCC1CCCCN1Cc1nc(Cc2cccc(C(F)(F)F)c2)no1` (stereo not given), the inhibition is 18.1% [at 50 µM] (inactive).
Take `CCOC(=O)CNc1c(-c2ccc(O)cc2)nc2ccccn12`: the IC50 was 4.76 µM (active).
For the compound `Cc1ccc(-c2nc(CN(Cc3cnn(C)c3)C(C)C)c(C)o2)o1`, the IC50 entry is “inactive”.
For the compound `COc1ccc(Cc2nc3ccccc3n2CC(=O)N/N=C/c2ccc(O)cc2)cc1OC`, the IC50 is 4.33 µM (active).
On the same count and under the same terms, next, `O=C(NCc1ccco1)C1CC(=O)N(c2ccc(O)cc2)C1` (stereo not given): 6.48 µM (active); `N#Cc1c(N)sc(=S)c2c1CCCCC2`: “inactive”.
As for `Nc1ccc2nc(CCCO)[nH]c2c1`, the IC50 is 2.74 µM (active).
For the compound `Cc1ccc(-c2nnc(Nc3ccc(O)cc3)c3ccccc23)cc1S(=O)(=O)NCCO`, the 50% inhibitory concentration (IC50) was 5.63 µM (active).
Same read-out and setting: next, `CCn1ccc(C(=O)N2CCN(c3ncccn3)CC2)n1`: “inactive”; `CN1CSC2=C(C#N)C(c3cccc(OCc4ccccc4)c3)CC(=O)N2C1` (stereo not given): 21.8 µM (active); `Cc1cc(C(=O)NNC(=O)CN2C(=O)NC(C)(c3ccccc3)C2=O)c(C)o1` (stereo not given): “inactive”.
As to `COc1cc(/C=C2\S/C(=N/S(=O)(=O)c3ccc(C)cc3)NC2=O)c([N+](=O)[O-])cc1OC`, the IC50 entry is “inactive”.
On to `NN/C(=C\[N+](=O)[O-])Nc1ccc(Cl)cc1`, for which the IC50 result is “inactive”.
As for `Cc1ccc(C(=O)N(Cc2ccc3c(c2)OCO3)Cc2nc3ccccc3c(=O)[nH]2)cc1`, the IC50 result was “inactive”.
Still for that read-out and setting: next, `CN(C)c1ccc(NS(=O)(=O)c2cccc(Cl)c2)cc1`: 13 µM (active); `COCc1cc(=O)n2[nH]c(-c3ccsc3-n3c(C)ccc3C)cc2n1`: “inactive”; `Cc1ccc(C2=NOC(=O)/C2=C\c2ccc(C)o2)cc1`: “inactive”.
With `O=C(O)c1cc(S(=O)(=O)O)cc(Nc2c3ccccc3nc3ccccc23)c1O`, the IC50 is 14.7 µM (active).
Turning to `CCOc1cc(/C=N/NC(=O)CCc2n[nH]c(=O)[nH]c2=O)ccc1O`, the half-inhibitory concentration (IC50) was 9.46 µM (active).
Take `Cc1cccc(NC(=O)c2cc(Cl)nc3ccccc23)c1`: the IC50 entry is “inactive”.
Consider `O=C(COc1cccnc1[N+](=O)[O-])c1ccc(Cl)s1`, for which the half-inhibitory concentration (IC50) is 39.2 µM (active).
Take `Cc1ccc2c(c1)C1C=CCC1C(C(=O)O)N2` (stereo not given): the IC50 result is “inactive”.
On the same count and under the same terms, next, `CCCCCC(=O)NNC1CC(=O)N(c2cccc(OCC)c2)C1=O` (stereo not given): “inactive”.
For the compound `COc1cc(/C=N/NC(=O)CCn2nnc3ccccc32)ccc1O`, the IC50 is 3.56 µM (active).
A word on the inhibition: it is the drop in the measured response relative to a control, in per cent.
As to `Brc1ccc(-c2n(-c3ccccn3)c3ccccc3[n+]2-c2ccccn2)cc1`, the IC50 result was “inactive”.
On the same count and under the same terms, the same measure for `CNC[C@@H](C)NC[C@@H](Cc1ccccc1)NCCc1ccccc1`: “inactive”; for `O=C(CCN1C(=O)/C(=C\C=C\c2ccccc2)SC1=S)Nc1ccc(C(=O)O)cc1`: “inactive”; for `O=C(c1ccco1)N1CCN(C(=S)Nc2ccc(F)c(Cl)c2)CC1`: 39.5 µM (active).
Still for that read-out and setting: next, `CC1(C)Cc2c(C#N)c(N3CCCC3)nc(-c3ccco3)c2CO1`: “inactive”; `Cc1c(CCC(=O)NCCCC(=O)O)c(=O)oc2cc3oc4c(c3cc12)CCCC4`: “inactive”.
On to `O=C1CC(=O)N(Cc2ccco2)C(=S)N1`, for which the IC50 entry is “inactive”.
As for `Cc1ccc(C2=NOC(=O)/C2=C\c2ccccc2)cc1`, the IC50 entry was “inactive”.
`C/C(=N\NC(=O)CCC(=O)Nc1ccc(C)c(C)c1)c1cccs1`: the IC50 result is “inactive”.
For `CSc1ccc(CCNC(=O)C2CCCN(S(=O)(=O)N3CCOCC3)C2)cc1` (stereo not given), the IC50 result is “inactive”.
In the case of `CC[N+]1(CC(O)COC2CC(C)CC(C)(C)C2)CCOCC1` (stereo not given), the IC50 entry is “inactive”.
Turning to `N#CC1=C(S)N(c2ccccc2)C(c2ccc(-c3ccc(Cl)c(Cl)c3)o2)NC1=O` (stereo not given), the IC50 entry was “inactive”.
Same read-out and setting: the same measure for `O=S(=O)(Nc1c(O)ccc2ccccc12)c1ccccc1`: “inactive”; for `COc1cc(/C=N/NC(=O)CNc2n[nH]c(=O)[nH]c2=O)ccc1O`: 2.93 µM (active); for `CC(=O)N(c1ccc2oc(=O)sc2c1)S(=O)(=O)c1ccccc1`: 62.1 µM (active).
Same read-out and setting: next, `COc1cc(/C=N/NC(=O)c2cccs2)ccc1O`: 4.58 µM (active).
`CC(C)C(=O)Nc1ccc(O)c(-c2csc(N)n2)c1`: the IC50 was 10.3 µM (active).
With `COc1ccc(N2C(=S)NC3c4cc(Cl)ccc4OC2(C)C3C(=O)N(C)C)cc1` (stereo not given), the IC50 entry is “inactive”.
As to `Cc1cccc(C(=O)Nc2ccc(C(=O)N/N=C/c3ccc4c(c3)OCO4)cc2)c1`, the IC50 entry is “inactive”.
With `O=C(CCS(=O)(=O)c1ccc(Cl)cc1)Oc1ccc2c(c1)OCO2`, the IC50 is 78 µM (active).
The same measure, in the same setting: the same measure for `COc1ccccc1N1CSC2=C(C#N)C(c3ccc(SC)cc3)CC(=O)N2C1` (stereo not given): 27.8 µM (active).
For the compound `c1ccc(-c2cccc(-c3ccccn3)n2)nc1`, the IC50 entry is “inactive”.
For `Cc1cc(C)c(S(=O)(=O)Nc2cc(SCC(=O)O)c(O)c3ccccc23)cc1C`, the IC50 result was “inactive”.
With `Cc1ccc(S(=O)(=O)N2CCOCC2)cc1NC(=O)CN1CCN(c2ccc(O)cc2)CC1`, the 50% inhibitory concentration (IC50) is 5.44 µM (active).
Take `CCN(CCNC(=O)C1CCCN(Cc2nc(-c3ccc(OC)cc3)oc2C)C1)c1ccccc1` (stereo not given): the IC50 entry was “inactive”.
For `CCOc1cc(/C=C2\C(=N)N3N=CSC3=NC2=O)ccc1OS(=O)(=O)c1ccccc1`, the IC50 result was “inactive”.
Consider `Oc1ccc(-c2csc(Nc3cccc4ccccc34)n2)cc1O`, for which the half-inhibitory concentration (IC50) was 23.6 µM (active).
Take `CC(=O)Nc1sc(N/N=C\c2ccco2)nc1-c1cccs1`: the IC50 is 74 µM (active).
Take `O=C1NC(=O)/C(=C/c2ccc(O)cc2)S1`: the concentration for half-maximal inhibition (IC50) was 5.07 µM (active).
As for `CC(C)n1c(=S)[nH]c2c1c(=O)[nH]c(=O)n2C`, the IC50 was 92 µM (active).
In the case of `CCOC(=O)c1ccc(CSc2nnc(-c3ccncc3)n2N)cc1`, the IC50 result is “inactive”.
As for `O=[N+]([O-])c1cccc(NC(=S)NCc2ccncc2)c1`, the IC50 result is “inactive”.
`Cc1c(C(=O)Oc2ccc(-c3cnc4ccccc4n3)cc2)cccc1[N+](=O)[O-]`: the IC50 entry was “inactive”.
